Data published in PubChem BioAssay (NCI).
Compounds without any hit were thinned out: in the full panel of roughly 79,000, 15% have a hit. No stated cut-off is given here; in the data, active means growth inhibition above about 70%; inactive means the rest.

What was measured:
[1] = NCI Yeast Anticancer Drug Screen. Data for the rad50 strain (AID 155);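 further: 0% = growth of vehicle-only cultures of the same strain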; conditions: S. cerevisiae rad50 strain growth inhibition; at 50.0 µM; active compounds read high
Method in brief: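 Genetically altered yeast (DNA repair pathway); compound treatment; growth inhibition vs vehicle ctrl.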

[2] = NCI Yeast Anticancer Drug Screen. Data for the mec2-1 strain (AID 157); conditions: S. cerevisiae mec2-1 strain, at 50.0 µM, active compounds read high
Method in brief: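 Growth inhibition is read against vehicle-treated controls after compound exposure of the mec2-1 yeast strain, which is defective in DNA damage repair or cell cycle control.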

[3] = NCI Yeast Anticancer Drug Screen. Data for the sgs1 mgt1 strain (AID 161);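 further: 0% = growth of cultures given vehicle only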; conditions: S. cerevisiae sgs1 mgt1 strain, at 50.0 µM, active compounds read high
Method in brief: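 Growth of a repair-deficient yeast mutant was monitored after compound treatment and expressed as inhibition relative to vehicle-treated cultures.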

[4] = NCI Yeast Anticancer Drug Screen. Data for the cln2 rad14 strain (AID 165);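 further: 0% = growth equal to vehicle treated cultures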; conditions: S. cerevisiae cln2 rad14 strain, at 50.0 µM, active compounds read high
Method in brief: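 Growth inhibition, relative to vehicle-treated controls, is the read-out. The test organism is a yeast strain with defined genetic alterations, cln2 rad14.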

[5] = NCI Yeast Anticancer Drug Screen. Data for the bub3 strain (AID 167); conditions: S. cerevisiae bub3 mutant strain, at 50.0 µM, active compounds read high
Method in brief: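 Yeast carrying a defined mutation is treated with each compound, and growth is compared with that of vehicle-exposed cells to give inhibition.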

[6] = NCI Yeast Anticancer Drug Screen. Data for the mlh1 rad18 strain (AID 175); conditions: S. cerevisiae mlh1 rad18 strain growth inhibition; at 50.0 µM; active compounds read high
Method in brief: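 Cells of a genetically altered yeast strain, deficient in DNA damage repair, were treated with compound. Their growth was then compared with that of vehicle-treated cultures to give inhibition.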

Measured: growth inhibition

CC(C)OC(=O)C(=O)OC(C)C
inactive: [1] 14.3% | [2] 20.1% | [3] -24.3% | [4] 0.1% | [5] 0.85% | [6] 1.85%

CC12CCC3=C(CCc4cc(O)ccc43)C1CCC2=O (centres undefined)
inactive: [1] -4.8% | [2] 9.75% | [3] 5.8% | [4] -34.5% | [5] -7.95% | [6] 4.4%

CCCCCCCCCCCCCCCC(=O)N(CCCCCCCCCCC(=O)O)CC(O)C(O)C(OC1OC(CO)C(O)C(O)C1O)C(O)CO (centres undefined)
inactive: [1] -8.15% | [2] -23.6% | [3] 10.2% | [4] -22.3% | [5] 50.6% | [6] -15.8%

CCC(C)(C#N)OC(C)=O (centres undefined)
inactive: [1] -3.75% | [2] -26.6% | [3] -8.4% | [4] -6.85% | [5] 4.6% | [6] 8.45%

CCCCN(CCCC)S(=O)(=O)N1CCOCC1
inactive: [1] -12.3% | [2] -10.1% | [3] 3% | [4] 9.1% | [5] 10.4% | [6] 2.75%

COc1ccc(C2OC3=Nc4cc(C)c(C)cc4NC3C2=O)cc1OC (centres undefined)
inactive: [1] 15.7% | [2] -6.75% | [3] -6.15% | [4] -1.9% | [5] -23.4% | [6] 1.9%

CN(C)C(=S)N(C(=S)N(C)C)c1ccc(Cl)cc1
inactive: [1] -7.9% | [2] -11.8% | [3] -7.15% | [4] -4.1% | [5] 3.1% | [6] -17.8%

O=C(O)Cc1c(-c2ccc([N+](=O)[O-])cc2)c(=O)oc2cc(O)ccc12
inactive: [1] 28.4% | [2] 4.15% | [3] 9% | [4] 20.1% | [5] 41% | [6] 11.7%

CCOC(=O)C(c1ccccc1)C(C)c1ccccc1 (centres undefined)
inactive: [1] -7.5% | [2] -0.4% | [3] 1.85% | [4] 1.9% | [5] -11.3% | [6] -12.2%

CCCCCCCCS(N)(=O)=O
inactive: [1] 0.8% | [2] -15.2% | [3] -4.1% | [4] -11.4% | [5] -2.55% | [6] -8.95%

OCCCNCc1ccccc1
inactive: [1] -36.8% | [2] -23.4% | [3] -20.1% | [4] -32.4% | [5] -32.9% | [6] -21.1%

CCc1ccc(-n2c(C)nc3[nH]cc(C)c3c2=N)cc1
inactive: [1] -13.6% | [2] -3.35% | [3] -11.9% | [4] -12.3% | [5] -2.65% | [6] -10.4%

Cc1csc(NC(=O)C2C3CCC(O3)C2C(=O)O)n1 (centres undefined)
inactive: [1] 22.1% | [2] -11.2% | [3] -6.5% | [4] 10.4% | [5] -4.95% | [6] -12.6%

Cc1c2c(n3c(nc4ccccc43)c1C#N)N(c1ccc(Cl)cc1)CC2
inactive: [1] 1.1% | [2] -1.3% | [3] -10.8% | [4] 7.35% | [5] -6.4% | [6] -15.3%

COc1cc(S(N)(=O)=O)c(OC)cc1N
inactive: [1] 21.1% | [2] -28.2% | [3] -11.4% | [4] 8.8% | [5] -5.6% | [6] -10.1%

CCOC(=O)C(C(=O)OCC)c1cnc2ccccc2c1Cl
inactive: [1] -0.7% | [2] -9.45% | [3] 6.55% | [4] -40.5% | [5] -4.5% | [6] 2.85%

Cc1nn(C(=O)CC(=O)Nc2ccccc2Cl)c(C)c1N=Nc1ccccc1Cl
inactive: [1] -11.3% | [2] 1.8% | [3] -29.1% | [4] 35.1% | [5] -8.55% | [6] -23.1%

CN(C)c1ccc(N=Nc2ccc3nc[nH]c3c2)cc1
inactive: [1] -3.15% | [2] 6.65% | [3] 42% | [4] -6.1% | [5] -3.3% | [6] 26.5%

CC(=O)SC1CS(=O)(=O)CC1SC(C)=O (centres undefined)
inactive: [1] 60.8% | [2] 52.9% | [3] 59% | [4] 40.2% | [5] 44.5% | [6] 63.5%

COc1ccc(/C(=N/N)c2ccccc2)cc1
inactive: [1] 3.6% | [2] -40.5% | [3] -23.6% | [4] -42.4% | [5] -18.8% | [6] -2.15%

COc1ccc(OC)c(N=Cc2ccc(C=Nc3cc(OC)ccc3OC)cc2)c1
inactive: [1] -8% | [2] -12.3% | [3] -10.6% | [4] 4.7% | [5] -9% | [6] -5.8%

Clc1ccc(CSc2nnc(SCc3ccc(Cl)cc3)c3[nH]cnc23)cc1
inactive: [1] 14.2% | [2] 0.05% | [3] 20.9% | [4] 25.9% | [5] -3.2% | [6] -11.7%

CC(=O)N(C)c1ccccc1O
inactive: [1] 6.6% | [2] -10.1% | [3] -14.6% | [4] -33.2% | [5] 10.2% | [6] -19.9%

Cc1nc2ccc(C(F)(F)F)cc2nc1Nc1ccc(Cl)c(Cl)c1
inactive: [1] 20.2% | [2] 27.4% | [3] 47.6% | [4] 15.2% | [5] 6.95% | [6] 34%

O=C1CCc2ccccc2-c2ccccc21
inactive: [1] 17.9% | [2] 5% | [3] -12.1% | [4] -32% | [5] -5.3% | [6] 5.4%

CN(C)Cc1c(C(O)(c2ccccc2)c2ccccc2)cc2ccccc2c1Cl
inactive: [1] -12.8% | [2] -15.3% | [3] -25.6% | [4] -3% | [5] 1.05% | [6] -10.4%

COC(=O)N1C(c2ccccc2)(c2ccccc2)CS1(=O)=O
inactive: [1] 15.2% | [2] 10.1% | [3] 9.3% | [4] 15.6% | [5] 11.8% | [6] 5.25%

CC1SCCNC1=O (centres undefined)
inactive: [1] -2.1% | [2] -1.5% | [3] -0.1% | [4] 7.3% | [5] 4% | [6] -16.9%

COc1ccc(/C(C)=N/[O-])cc1CS[n+]1ccccc1
inactive: [1] 15.1% | [2] 27.7% | [3] 47.4% | [4] -4.4% | [5] 59.2% | [6] 48.6%

NC(=O)Cc1c(F)c(F)c(F)c(F)c1F
inactive: [1] 9.95% | [2] -20.5% | [3] -0.95% | [4] 8.85% | [5] 28.8% | [6] 5.3%

CC(CN(C)C)N(C)C (centres undefined)
inactive: [1] -14.7% | [2] -34.5% | [3] -41.6% | [4] -7.75% | [5] -4.6% | [6] 0.15%

Oc1ccc2ccccc2c1C=NCc1c(O)ccc2ccccc12
inactive: [1] 3.5% | [2] -1.7% | [3] -11.2% | [4] -39.2% | [5] -43.6% | [6] 8.75%

Nc1cc(N)cc([N+](=O)[O-])c1
inactive: [1] -9.75% | [2] -16.4% | [3] -8% | [4] -13.7% | [5] 8.8% | [6] 15.2%

CCCCSCC(NC(=O)/C=C/c1c(C)[nH]c(=O)[nH]c1=O)C(=O)OC (centres undefined)
inactive: [1] 16.1% | [2] 20.2% | [3] 31.2% | [4] 22.4% | [5] 7.7% | [6] 28.6%

Cc1ccc(/C=C2/NC(=S)SC2=O)cc1
inactive: [1] -14.1% | [2] -3.6% | [3] 14.6% | [4] 12% | [5] 1.75% | [6] -30.4%

O=c1c2c(c(=O)c(=O)c1=O)Nc1ccccc1N2
inactive: [1] 22.2% | [2] -6.15% | [3] 11.6% | [4] 34.7% | [5] 10.2% | [6] 15.7%

CC1CCCC2(C1)OCC(O)CO2 (centres undefined)
inactive: [1] 23.2% | [2] -2.2% | [3] 8.8% | [4] 12.8% | [5] 7.65% | [6] 10.2%

O=C1CCCC2=C1CC1=C(CCCC1=O)N2c1ccccc1C(=O)O
inactive: [1] -25.2% | [2] -20.8% | [3] -23.8% | [4] -5% | [5] -21.9% | [6] -36.3%

O=C(O)CCCC#CCCCC(=O)O
inactive: [1] 10.4% | [2] 4.5% | [3] 2% | [4] 17.3% | [5] 25.8% | [6] -13.7%
